Data as given in the supplement of paper PMC10849652.
Targets with a hit are over-represented here; the source holds about 7,900 in all. About 0.6% of all pairs of compound and target were hits.

Key:
Experiment in all cases: log2 fold change, soluble protein after heating vs DMSO (PISA); higher = thermal stabilisation; K562 cells, 10 uM, 30 min; active = over 0.2 and 3.5 SD of the protein, either way, in both replicates (recomputed)
saracatinib = compound: CN1CCN(CCOc2cc(OC3CCOCC3)c3c(Nc4c(Cl)ccc5c4OCO5)ncnc3c2)CC1 [saracatinib]
In short: (§1)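 Soluble protein was defined as the supernatant after 21,000xg for 90 min. It came from K562 cells at 2×10^6 cells/mL given 10 μM compound for 30 min, heated in aliquots for 3 min across 48°C-58°C, pooled, and extracted in PBS with 0.5% NP-40 at 4°C, and was quantified by TMTpro 16plex LC-MS/MS with equalised channel sums. Thermal stability against control samples, from duplicates, is reported as log2 fold change.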

sotrastaurin = compound: CN1CCN(c2nc(C3=C(c4c[nH]c5ccccc45)C(=O)NC3=O)c3ccccc3n2)CC1 [sotrastaurin]
In short: as §1

alvocidib = compound: CN1CC[C@H](c2c(O)cc(O)c3c(=O)cc(-c4ccccc4Cl)oc23)[C@H](O)C1 [alvocidib]
In short: as §1

Tubastatin A = compound: CN1CCc2c(c3ccccc3n2Cc2ccc(C(=O)NO)cc2)C1 [Tubastatin A]
In short: as §1

[1] = compound: CNC(=O)C1=CC=CC=C1NC2=NC(=NC=C2Cl)NC3=C(C=C(C=C3)N4CCOCC4)OC
In short: as §1

defactinib = compound: CNC(=O)c1ccc(Nc2ncc(C(F)(F)F)c(NCc3nccnc3N(C)S(C)(=O)=O)n2)cc1 [defactinib]
In short: as §1

rucaparib = compound: CNCc1ccc(-c2[nH]c3cc(F)cc4c3c2CCNC4=O)cc1 [rucaparib]
In short: as §1

[2] = compound: CNc1nc(-c2ccc3c(N)n[nH]c3c2)cc(N2C[C@@H](C(=O)NC3CCCCC3)CC[C@H]2C)n1
In short: as §1

encorafenib = compound: COC(=O)N[C@@H](C)CNc1nccc(-c2cn(C(C)C)nc2-c2cc(Cl)cc(NS(C)(=O)=O)c2F)n1 [encorafenib]
In short: as §1

[3] = compound: COC(=O)[C@H](CCSC)NC(=O)C1=C(C=C(C=C1)NC[C@H](CS)N)C2=CC=CC=C2
In short: as §1

[4] = compound: COC1=CC=C(C=C1)CN2C=CC3=C2C=C(C=C3)C(=O)NO
In short: as §1

filanesib = compound: CON(C)C(=O)N1N=C(c2cc(F)ccc2F)S[C@@]1(CCCN)c1ccccc1 [filanesib]
In short: as §1

zotarolimus = compound: CO[C@H]1C[C@@H]2CC[C@@H](C)[C@@](O)(O2)C(=O)C(=O)N2CCCC[C@H]2C(=O)O[C@H]([C@H](C)C[C@@H]2CC[C@H](n3cnnn3)[C@H](OC)C2)CC(=O)[C@H](C)/C=C(\C)[C@@H](O)[C@@H](OC)C(=O)[C@H](C)C[C@H](C)/C=C/C=C/C=C/1C [zotarolimus]
In short: as §1

idasanutlin = compound: COc1cc(C(=O)O)ccc1NC(=O)[C@@H]1N[C@@H](CC(C)(C)C)[C@](C#N)(c2ccc(Cl)cc2F)[C@H]1c1cccc(Cl)c1F [idasanutlin]
In short: as §1

alisertib = compound: COc1cc(Nc2ncc3c(n2)-c2ccc(Cl)cc2C(c2c(F)cccc2OC)=NC3)ccc1C(=O)O [alisertib]
In short: as §1

[5] = compound: COc1cc2nc(-c3cc(F)ccc3O)nc(N[C@@H]3CNC[C@H]3C(C)(C)O)c2cc1OC
In short: as §1

gefitinib = compound: COc1cc2ncnc(Nc3ccc(F)c(Cl)c3)c2cc1OCCCN1CCOCC1 [gefitinib]
In short: as §1

[6] = compound: COc1cccc2cc(-c3nc([C@H]4CC[C@H](C(=O)O)CC4)n4ncnc(N)c34)[nH]c12
In short: as §1

lapatinib = compound: CS(=O)(=O)CCNCc1ccc(-c2ccc3ncnc(Nc4ccc(OCc5cccc(F)c5)c(Cl)c4)c3c2)o1 [lapatinib]
In short: as §1

pictilisib = compound: CS(=O)(=O)N1CCN(Cc2cc3nc(-c4cccc5[nH]ncc45)nc(N4CCOCC4)c3s2)CC1 [pictilisib]
In short: as §1

Measured: log2 fold change

TMEM164 (UniProt Q5U3C3)
UniProt Q5U3C3, sequence (Q5U3C3 whole entry, looked up): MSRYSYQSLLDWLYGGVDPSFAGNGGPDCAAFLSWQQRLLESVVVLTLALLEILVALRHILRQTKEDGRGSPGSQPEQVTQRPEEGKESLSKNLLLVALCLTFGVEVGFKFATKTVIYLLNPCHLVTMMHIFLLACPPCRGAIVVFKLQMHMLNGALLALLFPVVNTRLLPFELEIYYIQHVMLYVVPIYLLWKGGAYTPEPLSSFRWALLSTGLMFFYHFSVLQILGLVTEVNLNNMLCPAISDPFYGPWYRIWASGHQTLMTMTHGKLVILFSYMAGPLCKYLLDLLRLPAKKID
inactive: saracatinib -0.13 | sotrastaurin 0.197 | alvocidib 0.025 | Tubastatin A 0.012 | [1] 0.033 | defactinib 0.06 | rucaparib -0.233 | [2] 0.061 | encorafenib 0.211 | [3] -0.003 | [4] 0.045 | filanesib -0.306 | zotarolimus -0.039 | idasanutlin -0.031 | alisertib 0.211 | [5] 0.098 | gefitinib -0.013 | [6] 0.198 | lapatinib -0.06 | pictilisib 0.008

VDAC1 (UniProt P21796)
UniProt P21796, sequence (P21796 whole entry, looked up): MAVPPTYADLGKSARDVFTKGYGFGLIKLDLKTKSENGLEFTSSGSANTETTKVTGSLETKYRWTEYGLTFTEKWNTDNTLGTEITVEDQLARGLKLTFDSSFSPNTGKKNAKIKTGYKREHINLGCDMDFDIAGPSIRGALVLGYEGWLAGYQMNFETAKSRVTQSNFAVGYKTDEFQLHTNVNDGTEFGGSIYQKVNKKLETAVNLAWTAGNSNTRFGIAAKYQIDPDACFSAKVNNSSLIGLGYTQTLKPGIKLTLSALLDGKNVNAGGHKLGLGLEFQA
inactive: saracatinib 0.074 | sotrastaurin 0.035 | alvocidib 0.016 | Tubastatin A -0.014 | [1] 0.011 | defactinib 0.005 | rucaparib -0.022 | [2] -0.026 | encorafenib -0.03 | [3] 0.014 | [4] 0 | filanesib -0.036 | zotarolimus -0.01 | idasanutlin -0.004 | alisertib -0.033 | [5] -0.023 | gefitinib -0.007 | [6] 0.052 | lapatinib 0 | pictilisib 0.002

WDR61 (UniProt Q9GZS3)
inactive: saracatinib -0.011 | sotrastaurin 0.064 | alvocidib -0.051 | Tubastatin A -0.011 | [1] -0.005 | defactinib -0.012 | rucaparib -0.012 | [2] -0.007 | encorafenib -0.028 | [3] 0.031 | [4] -0.121 | filanesib -0.031 | zotarolimus 0.008 | idasanutlin -0.05 | alisertib -0.082 | [5] 0.14 | gefitinib -0.035 | [6] 0.065 | lapatinib -0.104 | pictilisib 0.042

WBP4 (UniProt O75554)
UniProt O75554, sequence (O75554 whole entry, looked up): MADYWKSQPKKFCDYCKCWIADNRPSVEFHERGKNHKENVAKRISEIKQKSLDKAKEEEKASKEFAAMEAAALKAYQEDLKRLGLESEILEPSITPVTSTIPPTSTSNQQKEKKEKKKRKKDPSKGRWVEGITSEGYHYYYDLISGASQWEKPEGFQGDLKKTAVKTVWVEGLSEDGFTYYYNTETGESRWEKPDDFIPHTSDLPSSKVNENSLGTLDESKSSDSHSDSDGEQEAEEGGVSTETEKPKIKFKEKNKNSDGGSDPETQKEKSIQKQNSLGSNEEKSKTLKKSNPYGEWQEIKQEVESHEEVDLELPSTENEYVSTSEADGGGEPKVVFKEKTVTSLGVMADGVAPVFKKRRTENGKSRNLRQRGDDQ
inactive: saracatinib 0.113 | sotrastaurin 0.012 | alvocidib -0.032 | Tubastatin A -0.02 | [1] -0.015 | defactinib 0.012 | rucaparib -0.031 | [2] -0.019 | encorafenib -0.046 | [3] 0.045 | [4] 0.001 | filanesib -0.082 | zotarolimus -0.025 | idasanutlin 0.022 | alisertib -0.042 | [5] -0.009 | gefitinib 0.014 | [6] -0.003 | lapatinib 0.05 | pictilisib -0.139

VPS13B (UniProt Q7Z7G8)
inactive: saracatinib 0.033 | sotrastaurin 0.016 | alvocidib -0.003 | Tubastatin A 0.032 | [1] -0.002 | defactinib 0.009 | rucaparib -0.039 | [2] -0.016 | encorafenib 0.031 | [3] -0.01 | [4] 0.019 | filanesib -0.11 | zotarolimus -0.007 | idasanutlin 0.025 | alisertib 0.07 | [5] -0.111 | gefitinib 0.019 | [6] 0.07 | lapatinib -0.018 | pictilisib 0.057

WDR4 (UniProt P57081)
UniProt P57081, sequence (P57081 whole entry, looked up): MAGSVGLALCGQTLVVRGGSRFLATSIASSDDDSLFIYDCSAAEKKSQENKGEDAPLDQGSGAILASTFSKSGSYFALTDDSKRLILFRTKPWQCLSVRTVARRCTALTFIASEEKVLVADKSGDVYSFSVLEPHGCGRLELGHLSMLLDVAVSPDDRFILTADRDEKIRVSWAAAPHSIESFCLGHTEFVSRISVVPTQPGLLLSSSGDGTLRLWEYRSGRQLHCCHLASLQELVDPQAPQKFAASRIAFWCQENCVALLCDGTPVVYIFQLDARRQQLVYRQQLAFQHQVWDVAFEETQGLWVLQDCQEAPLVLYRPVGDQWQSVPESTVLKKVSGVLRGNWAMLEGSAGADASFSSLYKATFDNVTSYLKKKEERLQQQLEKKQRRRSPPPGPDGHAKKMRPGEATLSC
inactive: saracatinib 0.008 | sotrastaurin 0.071 | alvocidib -0.068 | Tubastatin A 0.018 | [1] -0.022 | defactinib -0.027 | rucaparib -0.079 | [2] 0.024 | encorafenib 0.041 | [3] -0.033 | [4] 0.017 | filanesib -0.022 | zotarolimus 0.004 | idasanutlin -0.096 | alisertib -0.059 | [5] -0.058 | gefitinib -0.01 | [6] 0.049 | lapatinib 0.206 | pictilisib 0.131

UBE2J1 (UniProt Q9Y385)
UniProt Q9Y385, sequence (Q9Y385 whole entry, looked up): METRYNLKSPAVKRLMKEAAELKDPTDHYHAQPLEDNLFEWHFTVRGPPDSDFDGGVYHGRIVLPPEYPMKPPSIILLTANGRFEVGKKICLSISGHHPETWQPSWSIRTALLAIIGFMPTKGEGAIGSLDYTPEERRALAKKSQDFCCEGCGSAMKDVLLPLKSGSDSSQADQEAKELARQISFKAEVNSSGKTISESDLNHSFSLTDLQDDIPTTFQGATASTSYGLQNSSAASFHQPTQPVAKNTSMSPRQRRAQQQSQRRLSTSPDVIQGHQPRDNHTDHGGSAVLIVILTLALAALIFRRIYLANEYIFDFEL
inactive: saracatinib 0.019 | sotrastaurin -0.016 | alvocidib -0.073 | Tubastatin A 0.26 | [1] -0.046 | defactinib -0.133 | rucaparib 0.048 | [2] 0.204 | encorafenib 0.001 | [3] 0.035 | [4] -0.209 | filanesib 0.119 | zotarolimus 0.046 | idasanutlin -0.12 | alisertib -0.259 | [5] 0.232 | gefitinib -0.035 | [6] 0.241 | lapatinib -0.064 | pictilisib -0.081

WAPL isoform 3 (UniProt Q7Z5K2)
UniProt Q7Z5K2, sequence (Q7Z5K2 whole entry, looked up): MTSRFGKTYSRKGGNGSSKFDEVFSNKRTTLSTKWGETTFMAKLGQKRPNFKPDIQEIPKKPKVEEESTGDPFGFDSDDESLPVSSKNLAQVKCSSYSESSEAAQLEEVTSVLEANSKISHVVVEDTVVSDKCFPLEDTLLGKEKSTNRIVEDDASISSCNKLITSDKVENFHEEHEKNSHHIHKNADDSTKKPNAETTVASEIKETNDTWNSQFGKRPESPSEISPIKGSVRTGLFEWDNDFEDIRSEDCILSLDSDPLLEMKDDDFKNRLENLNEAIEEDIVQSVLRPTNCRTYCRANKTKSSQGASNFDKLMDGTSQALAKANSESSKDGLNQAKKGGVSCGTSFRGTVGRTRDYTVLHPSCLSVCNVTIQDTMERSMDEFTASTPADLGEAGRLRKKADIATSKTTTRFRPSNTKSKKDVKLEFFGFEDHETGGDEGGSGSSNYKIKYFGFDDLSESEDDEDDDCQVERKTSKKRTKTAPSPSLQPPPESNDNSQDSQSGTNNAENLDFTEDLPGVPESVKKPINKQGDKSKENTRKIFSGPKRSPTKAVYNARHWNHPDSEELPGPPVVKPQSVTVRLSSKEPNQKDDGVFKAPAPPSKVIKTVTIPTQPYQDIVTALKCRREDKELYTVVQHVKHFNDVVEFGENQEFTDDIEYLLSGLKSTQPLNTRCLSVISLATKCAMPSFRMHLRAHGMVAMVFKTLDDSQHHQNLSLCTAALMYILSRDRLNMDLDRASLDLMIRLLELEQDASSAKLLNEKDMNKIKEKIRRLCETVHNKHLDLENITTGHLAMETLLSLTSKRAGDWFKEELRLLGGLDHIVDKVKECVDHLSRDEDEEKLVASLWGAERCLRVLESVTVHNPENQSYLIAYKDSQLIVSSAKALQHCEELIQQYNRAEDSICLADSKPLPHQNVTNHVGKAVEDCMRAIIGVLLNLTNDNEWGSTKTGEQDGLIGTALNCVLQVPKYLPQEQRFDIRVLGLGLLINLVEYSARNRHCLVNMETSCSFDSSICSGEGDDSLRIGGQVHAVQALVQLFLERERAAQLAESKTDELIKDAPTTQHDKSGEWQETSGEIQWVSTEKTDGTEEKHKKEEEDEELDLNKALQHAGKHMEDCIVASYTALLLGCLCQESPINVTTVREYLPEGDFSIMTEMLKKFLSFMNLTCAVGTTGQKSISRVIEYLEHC
inactive: saracatinib 0.043 | sotrastaurin -0.144 | alvocidib -0.296 | Tubastatin A 0.063 | [1] -0.008 | defactinib -0.265 | rucaparib -0.066 | [2] -0.052 | encorafenib 0.212 | [3] -0.079 | [4] 0.052 | filanesib -0.009 | zotarolimus 0.128 | idasanutlin -0.027 | alisertib 0.038 | [5] -0.273 | gefitinib -0.006 | [6] -0.003 | lapatinib 0 | pictilisib 0.027

TRAPPC2L (UniProt Q9UL33)
UniProt Q9UL33, sequence (Q9UL33 whole entry, looked up): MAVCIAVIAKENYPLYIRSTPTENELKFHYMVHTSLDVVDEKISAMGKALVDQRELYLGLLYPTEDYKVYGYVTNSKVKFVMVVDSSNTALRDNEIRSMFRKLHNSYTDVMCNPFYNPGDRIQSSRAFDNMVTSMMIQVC
inactive: saracatinib -0.07 | sotrastaurin -0.101 | alvocidib -0.015 | Tubastatin A 0.011 | defactinib -0.032 | rucaparib 0.03 | [2] -0.026 | encorafenib 0.012 | [3] -0.042 | [4] -0.102 | filanesib -0.05 | zotarolimus 0.098 | idasanutlin -0.026 | alisertib -0.029 | [5] 0.03 | gefitinib 0 | [6] -0.062 | lapatinib 0.088 | pictilisib -0.018
active: [1] -0.376

TOE1 (UniProt Q96GM8)
inactive: saracatinib 0.025 | sotrastaurin -0.016 | alvocidib 0.221 | Tubastatin A 0.031 | [1] 0.122 | defactinib 0.193 | rucaparib -0.066 | [2] 0.05 | encorafenib 0.017 | [3] 0.05 | [4] -0.06 | filanesib 0.246 | zotarolimus 0.023 | idasanutlin 0.032 | alisertib -0.075 | [5] 0.039 | gefitinib 0.014 | [6] -0.162 | lapatinib 0.076 | pictilisib -0.054

VPS28 (UniProt Q9UK41)
UniProt Q9UK41, sequence (Q9UK41 whole entry, looked up): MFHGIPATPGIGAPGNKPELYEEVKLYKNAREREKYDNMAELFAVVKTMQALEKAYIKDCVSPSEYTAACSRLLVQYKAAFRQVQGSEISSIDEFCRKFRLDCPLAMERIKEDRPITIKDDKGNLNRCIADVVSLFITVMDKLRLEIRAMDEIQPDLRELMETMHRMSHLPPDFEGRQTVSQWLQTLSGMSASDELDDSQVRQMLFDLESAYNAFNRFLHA
inactive: saracatinib -0.101 | sotrastaurin -0.078 | alvocidib -0.135 | Tubastatin A 0.072 | [1] 0.043 | defactinib -0.172 | rucaparib -0.044 | [2] -0.046 | encorafenib 0.082 | [3] -0.033 | [4] -0.17 | filanesib -0.061 | zotarolimus 0.008 | idasanutlin -0.076 | alisertib 0.07 | [5] 0.038 | gefitinib 0.027 | [6] 0.033 | lapatinib 0.023 | pictilisib 0.059

UQCR10 (UniProt Q9UDW1)
UniProt Q9UDW1, sequence (Q9UDW1 whole entry, looked up): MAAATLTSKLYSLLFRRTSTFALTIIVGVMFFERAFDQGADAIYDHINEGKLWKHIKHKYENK
inactive: saracatinib 0.001 | sotrastaurin 0.121 | alvocidib -0.024 | Tubastatin A -0.103 | [1] 0.018 | defactinib 0.039 | rucaparib -0.063 | [2] 0.018 | encorafenib 0.001 | [3] -0.031 | [4] -0.084 | filanesib -0.05 | zotarolimus -0.02 | idasanutlin 0.031 | alisertib -0.005 | [5] 0.037 | gefitinib -0.028 | [6] 0.022 | lapatinib -0.038 | pictilisib -0.063

USO1 isoform 2 (UniProt O60763)
UniProt O60763, sequence (O60763 whole entry, looked up): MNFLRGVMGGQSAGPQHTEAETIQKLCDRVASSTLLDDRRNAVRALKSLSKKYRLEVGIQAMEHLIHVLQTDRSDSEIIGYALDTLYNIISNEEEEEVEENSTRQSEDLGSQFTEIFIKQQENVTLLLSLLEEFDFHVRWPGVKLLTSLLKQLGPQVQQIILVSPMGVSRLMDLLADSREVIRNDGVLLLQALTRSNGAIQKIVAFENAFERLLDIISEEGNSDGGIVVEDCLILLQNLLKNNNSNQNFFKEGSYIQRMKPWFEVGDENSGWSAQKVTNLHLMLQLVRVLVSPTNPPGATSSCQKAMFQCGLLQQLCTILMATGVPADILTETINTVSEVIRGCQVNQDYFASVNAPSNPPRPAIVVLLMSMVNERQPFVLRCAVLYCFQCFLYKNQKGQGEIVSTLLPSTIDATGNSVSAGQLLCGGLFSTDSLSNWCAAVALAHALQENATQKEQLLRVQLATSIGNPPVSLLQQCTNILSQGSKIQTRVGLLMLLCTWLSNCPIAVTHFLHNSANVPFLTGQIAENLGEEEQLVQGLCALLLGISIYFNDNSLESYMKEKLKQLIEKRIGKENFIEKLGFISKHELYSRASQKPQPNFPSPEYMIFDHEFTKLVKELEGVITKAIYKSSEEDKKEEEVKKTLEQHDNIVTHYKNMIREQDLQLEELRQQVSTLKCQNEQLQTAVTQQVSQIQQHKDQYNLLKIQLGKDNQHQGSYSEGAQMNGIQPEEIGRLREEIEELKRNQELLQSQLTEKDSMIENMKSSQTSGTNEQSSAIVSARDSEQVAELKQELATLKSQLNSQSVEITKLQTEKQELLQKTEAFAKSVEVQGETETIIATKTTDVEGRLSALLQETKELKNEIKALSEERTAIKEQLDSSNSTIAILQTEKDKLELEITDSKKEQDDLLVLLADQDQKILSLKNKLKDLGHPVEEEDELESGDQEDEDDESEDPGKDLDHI
inactive: saracatinib 0.076 | sotrastaurin -0.028 | alvocidib -0.012 | Tubastatin A -0.026 | [1] 0.029 | defactinib -0.034 | rucaparib -0.019 | [2] 0.03 | encorafenib 0.022 | [3] -0.003 | [4] 0.009 | filanesib -0.054 | zotarolimus 0.034 | idasanutlin -0.054 | alisertib -0.037 | [5] -0.031 | gefitinib 0.003 | [6] 0.01 | lapatinib 0.016 | pictilisib 0.014

UBE2S (UniProt Q16763)
UniProt Q16763, sequence (Q16763 whole entry, looked up): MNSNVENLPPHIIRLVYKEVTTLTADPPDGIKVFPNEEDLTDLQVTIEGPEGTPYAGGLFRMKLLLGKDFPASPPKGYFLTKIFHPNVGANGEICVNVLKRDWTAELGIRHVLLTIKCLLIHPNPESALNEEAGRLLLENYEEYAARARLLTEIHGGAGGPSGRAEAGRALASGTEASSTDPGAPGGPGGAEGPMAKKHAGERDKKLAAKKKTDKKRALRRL
inactive: saracatinib -0.001 | sotrastaurin -0.023 | alvocidib -0.078 | Tubastatin A 0.2 | [1] -0.016 | defactinib -0.082 | rucaparib -0.051 | [2] -0.041 | encorafenib 0.022 | [3] -0.007 | [4] 0.003 | filanesib 0.01 | zotarolimus 0.045 | idasanutlin -0.05 | alisertib 0.015 | [5] 0.053 | gefitinib -0.009 | [6] 0.001 | lapatinib -0.035 | pictilisib 0.058

TPR (UniProt P12270)
inactive: saracatinib 0.152 | sotrastaurin -0.147 | alvocidib -0.012 | Tubastatin A -0.035 | [1] 0.239 | defactinib 0.005 | rucaparib -0.043 | [2] -0.112 | encorafenib -0.047 | [3] 0.023 | [4] -0.048 | filanesib 0.115 | zotarolimus 0.049 | idasanutlin 0.055 | alisertib -0.076 | [5] 0.065 | gefitinib -0.056 | [6] -0.06 | lapatinib 0.044 | pictilisib 0.036

UBIAD1 (UniProt Q9Y5Z9)
UniProt Q9Y5Z9, sequence (Q9Y5Z9 whole entry, looked up): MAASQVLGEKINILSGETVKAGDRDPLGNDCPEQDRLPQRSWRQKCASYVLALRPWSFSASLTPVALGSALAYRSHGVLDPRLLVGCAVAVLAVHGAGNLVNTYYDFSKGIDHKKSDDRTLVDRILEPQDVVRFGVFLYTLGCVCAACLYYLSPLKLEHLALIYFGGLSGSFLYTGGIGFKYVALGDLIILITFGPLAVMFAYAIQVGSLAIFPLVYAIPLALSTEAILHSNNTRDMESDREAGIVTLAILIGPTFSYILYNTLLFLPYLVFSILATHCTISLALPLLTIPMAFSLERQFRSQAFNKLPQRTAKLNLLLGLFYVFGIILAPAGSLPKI
inactive: saracatinib 0.003 | sotrastaurin 0.208 | alvocidib 0.021 | Tubastatin A -0.078 | [1] 0.054 | defactinib 0.002 | [2] -0.053 | encorafenib -0.035 | [3] -0.039 | [4] -0.063 | filanesib -0.038 | zotarolimus -0.246 | idasanutlin -0.039 | alisertib -0.054 | [5] -0.008 | gefitinib 0.077 | [6] 0.013 | lapatinib 0.082 | pictilisib 0.103
active: rucaparib 0.473
